According to PubChem BioAssay (NCI):
The panel holds about 83,000 compounds, 20% with a hit somewhere; the sample as a whole holds those more often.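 48-hour exposure, single concentration, 96-well plates; percent growth endpoint where 0 means no net growth. Active: below 10.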 Unmarked numbers belong to inactive results.

System: OVCAR-5 ovarian
Assay: NCI-60 one-dose screen, 48 h (100 = growth as untreated, 0 = no growth, -100 = all killed)
Conditions: 10 µM unless noted

| SMILES | growth |
| --- | --- |
| C=C1CCC[C@]2(C)CCC[C@H](C)[C@@H](OC(C)=O)[C@@H]3OC(=O)C(=C)[C@@H]3C[C@H]1O2 | 101% |
| Cc1cc(N)n(S(=O)(=O)c2oc(-c3ccccc3)nc2C#N)n1 | 109% |
| COc1ccc(-c2cc3c(OC)c(OC)c(OC)cc3oc2=O)cc1 | 74% |
| COc1ccc(OC)c(C2OC(c3ccc4ccccc4c3O)=NN2C(C)=O)c1 (centres undefined) | 102% |
| Cc1ccc(NS(=O)(=O)c2cc(C)ccc2C)cc1 | 82.8% |
| COc1cc(-c2nn(-c3cccc(NC(=O)c4ccccc4)c3)cc2-c2ccncc2)ccc1Cl | 66.4% |
| O=C(Nc1cccc(-n2cc(-c3ccncc3)c(-c3ccc(Cl)c(O)c3)n2)c1)Nc1ccc(Cl)c(Cl)c1 | 56.4% |
| O=S(=O)(NCCNc1nccc(-c2c(-c3cccc(O)c3)nc3sccn23)n1)c1ccc(F)cc1 | 107% |
| O=C(Nc1ccc2c(c1)OCCO2)C(=O)c1c[nH]c2ccccc12 | 45.2% |
| CCCCCCCC/C=C/CCCCCCCC1=NC(C)(C)CN1C(C)(C)CO | 65.1% |
| COc1ccc(-n2c(=S)sc3c(Cl)nc(C)nc32)c(OC)c1 | 87% |
| CCOC(=O)c1cn2c3c(cc(C)cc3c1=O)C(=O)/C(=C/c1ccccc1)C2 | 90% |
| CN(C)CC(C(=O)c1ccccc1)c1ccccc1 (centres undefined) | 59.3% |
| NC(=O)CCCN1C/C(=C\c2ccccc2)C(=O)c2ccccc21 | 101% |
| COc1ccc(Nc2nn3c(C)cc(C)nc3c2C(=O)Nc2ccc(C)cc2)c(OC)c1 | 82.9% |
| COc1cc(-c2nn(-c3cccc(NC(=O)c4ccc(Cl)c(C(F)(F)F)c4)c3)cc2-c2ccncc2)ccc1Cl | 91.3% |
| COc1cc(-c2nc(-c3nc4ccc(Cl)cc4[nH]3)cc3c2[nH]c2ccccc23)cc(OC)c1OC | 93.3% |
| Cc1c(C(N)=O)sc2c1c(=O)n(Cc1ccccc1)c1nnc(Nc3ccccc3)n21 | 104% |
| O=c1c2sc3ncccc3c2nnn1-c1ccccc1 | 101% |
| CCCCCCCC[C@@H](O)CC(=O)N[C@@H](CC(N)=O)C(=O)N[C@@H](CCC(N)=O)C(=O)N[C@@H](CC(=O)c1cc(C)cc(O)c1C(=O)c1c(O)cccc1O)CC(C)C | 39.9% |
| COc1cc(/C(C#N)=C/c2ccc3c(c2OC)OCO3)cc2c1OCO2 | 42.7% |
| COc1ccc(Nc2[nH]n3c(=O)cc(C)nc3c2C(N)=O)c(OC)c1 | 113% |
| Fc1ccc(Nc2nc(NCCNc3ccnc4cc(Cl)ccc34)nc(N3CCOCC3)n2)cc1 | 105% |
| CN(C)c1oc(C2OC2c2ccccc2)nc1C#N (centres undefined) | 89.6% |
